# Data: PubChem BioAssay (NCATS)
# Results filed as inconclusive are left out. A call without a number means that no potency is given here. Active and inactive are the calls of the source. Unless noted, calls come from the whole dose curve; as a rule, active = well fitted curve in the direction sought with a large enough effect; inconclusive = small, poorly fitted or top-dose-only effect, or another doubt; inactive = no such curve, though single readings can be large; an effect the other way counts as inactive or inconclusive.
# Legend:
# [1] = target: Mitogen-activated protein kinase 10 (Mus musculus) (UniProt Q61831); assay: JNK3 AlphaScreen Assay (AID 530; active = well fitted curve in either direction with a large enough effect, not every such curve was filed as active;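 note: kinase came from lysate of stimulated human HepG2 cells; signal reports phosphorylation of biotinylated GST-cJun 1-79 at Ser73 with 10 µM ATP; series mostly up to about 57 µM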)
# In short: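 JNK3 came from HepG2 lysates pre-activated with IL-1beta and TNF-alpha and phosphorylated biotinylated GST-cJun (1-79) at 10 uM ATP, pH 7.6, room temperature. Compounds were titrated. AlphaScreen signal used anti-phospho-cJun (Ser73) antibody.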
# [2] = target: Cytochrome P450 3A4 (Homo sapiens) (UniProt P08684); assay: qHTS Assay for Inhibitors and Substrates of Cytochrome P450 3A4 (AID 884); note: potency is the fitted concentration of half-maximal effect; nearly all actives have a fitted effect of over 50% in size
# In short: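 20 nM human CYP3A4 with 25 uM Luciferin-PPXE (at KM) in 200 mM KPO4, preincubated 10 min with compound; NADPH regeneration started a 60 min RT reaction. Luciferin detected by luminescence, normalized to 57 uM ketoconazole as full inhibition.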
# [3] = target: Cytochrome P450 3A4 (Homo sapiens) (UniProt P08684); assay: qHTS Assay for Activators of Cytochrome P450 3A4 (AID 885); note: nearly all actives have a fitted effect of over 65% in size
# In short: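 Quantitative HTS format: compounds preincubated with 20nM human CYP3A4 and Luciferin-PPXE substrate at KM, reaction started by NADPH regeneration, stopped after 60 min, luciferase luminescence read 20 min later.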
# [4] = target: Calcium and integrin-binding protein 1 (Homo sapiens) (UniProt Q99828); assay: Primary qHTS for Identification of Calcium Integrin Binding Protein 1 (CIB1) Competitor (AID 1508620);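 note: GST tagged CIB1 binding a fluorescein labelled alphaIIb integrin peptide tracer; top concentration of the series differs between compounds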
# In short: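 Fluorescence polarization competition: CIB1-GST (1 uM final) preincubated with compound 15 min at room temperature, then FITC-labeled alphaIIb peptide (100 nM final) added for another 15 min. Polarization read at Ex 480/Em 540.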
# [5] = qHTS for Inhibitors of Ubiquitin-specific Protease USP2a Using CHOP2 as the Reporter: K633 Counterscreen (AID 652168); note: series mostly up to about 57 µM
# In short: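 Cell-free interference counterscreen without USP2a: compounds pinned into enzyme-free buffer (20 mM Tris pH 8, 2 mM beta-mercaptoethanol, 0.05% Chaps), then DiUb K48-4IQF substrate added (100 nM stock); fluorescence read kinetically, Ex 525/Em 598.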
# [6] = qHTS for Inhibitors of Ubiquitin-specific Protease USP2a Using CHOP2 as the Reporter: Cytotox Assay (AID 652170); note: nearly all actives have a fitted effect of over 70% in size; note: potency is the fitted concentration of half-maximal effect
# In short: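 HCT116 human colon cancer cells, 600 per well in DMEM with 10% FBS, exposed to compounds for 72 hr at 37 deg C. ATP measured by CellTiter-Glo luminescence, normalized to DMSO cells and no-cell background.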
# Sequence of Calcium and integrin-binding protein 1 (Homo sapiens) (Q99828 whole entry, looked up): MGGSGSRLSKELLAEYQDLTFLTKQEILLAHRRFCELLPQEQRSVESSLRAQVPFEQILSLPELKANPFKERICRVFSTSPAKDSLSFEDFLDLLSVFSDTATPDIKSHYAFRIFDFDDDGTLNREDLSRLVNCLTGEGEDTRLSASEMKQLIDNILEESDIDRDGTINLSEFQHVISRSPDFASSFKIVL
# Sequence of Cytochrome P450 3A4 (Homo sapiens) (P08684 whole entry, looked up): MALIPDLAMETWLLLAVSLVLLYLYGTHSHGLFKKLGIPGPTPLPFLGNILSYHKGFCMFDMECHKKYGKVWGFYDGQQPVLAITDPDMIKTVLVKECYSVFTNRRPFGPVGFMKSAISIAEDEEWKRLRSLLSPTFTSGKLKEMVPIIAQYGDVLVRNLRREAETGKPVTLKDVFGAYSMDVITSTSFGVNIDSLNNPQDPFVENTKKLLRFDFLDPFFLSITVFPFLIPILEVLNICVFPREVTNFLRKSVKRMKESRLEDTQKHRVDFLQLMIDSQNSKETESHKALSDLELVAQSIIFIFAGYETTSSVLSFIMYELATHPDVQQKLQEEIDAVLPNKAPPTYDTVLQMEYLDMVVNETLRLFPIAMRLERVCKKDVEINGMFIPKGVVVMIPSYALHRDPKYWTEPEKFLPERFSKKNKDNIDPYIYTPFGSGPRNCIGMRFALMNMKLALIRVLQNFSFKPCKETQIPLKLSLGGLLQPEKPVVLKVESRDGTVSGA
Compound,outcome [1],Potency [2],Potency [3],Potency [4],outcome [5],Potency [6]
Cc1nc(Nc2ccccc2)c2nc(-c3ccccc3)n(CCN3CCOCC3)c2n1,inactive,1.58 µM (active),inactive,inactive,–,–
Cc1nc(NC2CCCCC2)c2nc(-c3ccccc3)n(C(C)CN(C)C)c2n1 (stereo not given),inactive,12.6 µM (active),inactive,inactive,–,–
Cc1nc(NCc2ccccc2)c2nc(-c3ccccc3)n(CCCN3CCCCC3C)c2n1 (stereo not given),inactive,5.01 µM (active),inactive,inactive,–,–
Cc1nc(NC2CCCCC2)c2nc(-c3ccccc3)n(CCCN3CCCCC3C)c2n1 (stereo not given),inactive,10 µM (active),inactive,inactive,–,–
Cc1nc(NCc2ccccc2)c2nc(-c3ccccc3)n(C(C)CN(C)C)c2n1 (stereo not given),inactive,10 µM (active),inactive,inactive,–,–
COCCN(CCOC)c1nc(C)nc2c1nc(-c1ccccc1)n2CCN1CCOCC1,inactive,1 µM (active),inactive,inactive,–,–
CCN(CC)CCCC(C)n1c(-c2ccccc2)nc2c(N(CCOC)CCOC)nc(C)nc21 (stereo not given),inactive,10 µM (active),inactive,inactive,–,–
CCN1CCCC1Cn1c(-c2ccccc2)nc2c(NCc3ccccc3)nc(C)nc21 (stereo not given),inactive,5.01 µM (active),inactive,inactive,–,–
CCCn1c(C)nc2c(N3CCOCC3)nc(C)nc21,inactive,–,inactive,inactive,–,–
Cc1nc(N2CCOCC2)c2nc(-c3ccccc3)n(CCCN3CCOCC3)c2n1,inactive,15.8 µM (active),inactive,inactive,–,–
CCCn1c(C)nc2c(N(CCOC)CCOC)nc(C)nc21,inactive,–,inactive,inactive,–,–
CCCn1c(-c2ccc(F)cc2)nc2c(NCCN(CC)CC)nc(C)nc21,inactive,–,inactive,inactive,–,–
CCCn1c(-c2ccc(F)cc2)nc2c(N3CCN(Cc4nc(OC)cc(OC)n4)CC3)nc(C)nc21,inactive,3.98 µM (active),inactive,inactive,–,–
CCCn1c(-c2ccc(F)cc2)nc2c(NC3CCN(Cc4ccccc4)C3)nc(C)nc21 (stereo not given),inactive,15.8 µM (active),inactive,inactive,–,–
Cc1nc(N2CCOCC2)c2nc(-c3ccccc3)n(CCN3CCOCC3)c2n1,inactive,–,inactive,inactive,–,–
Cc1nc(Nc2ccccc2)c2nc(-c3ccccc3)n(CCCN3CCCCC3C)c2n1 (stereo not given),inactive,–,inactive,inactive,–,–
Cc1nc(N2CCOCC2)c2nc(-c3ccccc3)n(CCCN3CCCCC3C)c2n1 (stereo not given),inactive,–,inactive,inactive,–,–
CCCn1c(-c2ccc(F)cc2)nc2c(NCCCCN3CCCC3)nc(C)nc21,inactive,15.8 µM (active),inactive,inactive,–,–
CCCn1c(C)nc2c(NC3CCN(Cc4ccccc4)C3)nc(C)nc21 (stereo not given),inactive,–,inactive,inactive,–,–
CCCn1c(-c2ccc(F)cc2)nc2c(NCCN3CCCCC3)nc(C)nc21,inactive,–,inactive,inactive,–,–
CCCn1c(-c2ccc(F)cc2)nc2c(NC(C)CN(C)C)nc(C)nc21 (stereo not given),inactive,–,inactive,inactive,–,–

Compound,outcome [1],Potency [2],Potency [3],Potency [4],outcome [5],Potency [6]
CCCCNc1nc(C)nc2c1nc(-c1ccccc1)n2CC(C)(C)CN(C)C,inactive,–,inactive,inactive,–,–
CCCn1c(-c2ccc(F)cc2)nc2c(NCCCN(CC)CC)nc(C)nc21,inactive,–,inactive,inactive,–,–
CCCCNc1nc(C)nc2c1nc(-c1ccccc1)n2CCCCN(CC)CC,inactive,–,inactive,inactive,–,–
CCN(CC)CCCn1c(-c2ccccc2)nc2c(N(CCOC)CCOC)nc(C)nc21,inactive,–,inactive,inactive,–,–
CCN(CC)CCCCn1c(-c2ccccc2)nc2c(N3CCOCC3)nc(C)nc21,inactive,–,inactive,inactive,–,–
CCN(CC)CCCC(C)n1c(-c2ccccc2)nc2c(NCCOC)nc(C)nc21 (stereo not given),inactive,–,inactive,inactive,–,–
CCCn1c(-c2ccc(F)cc2)nc2c(NCCCN(CCO)CCO)nc(C)nc21,inactive,–,inactive,inactive,–,–
Cc1nc(NC2CCCCC2)c2nc(-c3ccccc3)n(CCCN(C)C)c2n1,inactive,–,inactive,inactive,–,–
CCN(CC)CCn1c(-c2ccccc2)nc2c(NCCOC)nc(C)nc21,inactive,–,inactive,inactive,–,–
COCCN(CCOC)c1nc(C)nc2c1nc(-c1ccccc1)n2CCN1CCCC1,inactive,–,inactive,inactive,–,–
CCCn1c(-c2ccc(F)cc2)nc2c(NCC3CCCN3CC)nc(C)nc21 (stereo not given),inactive,–,inactive,inactive,–,–
CCN1CCCC1Cn1c(-c2ccccc2)nc2c(N3CCOCC3)nc(C)nc21 (stereo not given),inactive,–,inactive,inactive,–,–
CCCn1c(C)nc2c(NC(C)CCCN(CC)CC)nc(C)nc21 (stereo not given),inactive,–,inactive,inactive,–,–
CCN(CC)CCCC(C)n1c(-c2ccccc2)nc2c(NCc3ccccc3)nc(C)nc21 (stereo not given),inactive,–,inactive,inactive,–,–
CCN(CC)CCCn1c(-c2ccccc2)nc2c(NCc3ccccc3)nc(C)nc21,inactive,–,inactive,inactive,–,–
Cc1nc(NC2CCCCC2)c2nc(-c3ccccc3)n(CCN(C)C)c2n1,inactive,–,inactive,inactive,–,–
CCCn1c(-c2ccc(F)cc2)nc2c(N3CCN(C)CC3)nc(C)nc21,inactive,–,inactive,inactive,–,–
CCCn1c(-c2ccc(F)cc2)nc2c(N(C)CCN(C)C)nc(C)nc21,inactive,–,inactive,inactive,–,–
CCCn1c(-c2ccc(F)cc2)nc2c(N3CCC(N(C)C)C3)nc(C)nc21 (stereo not given),inactive,–,inactive,inactive,–,–
CCCn1c(-c2ccc(F)cc2)nc2c(NCCN(C(C)C)C(C)C)nc(C)nc21,inactive,–,inactive,inactive,–,–
CCCCNc1nc(C)nc2c1nc(-c1ccccc1)n2CCN(C)C,inactive,–,inactive,inactive,–,–

Compound,outcome [1],Potency [2],Potency [3],Potency [4],outcome [5],Potency [6]
Cc1nc(N2CCOCC2)c2nc(-c3ccccc3)n(CC(C)(C)CN(C)C)c2n1,inactive,–,inactive,inactive,–,–
CCN(CC)CCCCn1c(-c2ccccc2)nc2c(N(CCOC)CCOC)nc(C)nc21,inactive,–,inactive,inactive,–,–
CCCn1c(C)nc2c(NCCN3CCOCC3)nc(C)nc21,inactive,–,inactive,inactive,–,–
COCCN(CCOC)c1nc(C)nc2c1nc(-c1ccccc1)n2CCCN(C)C,inactive,–,inactive,inactive,–,–
CCCn1c(C)nc2c(NCCCCN(CC)CC)nc(C)nc21,inactive,–,inactive,inactive,–,–
CCCCNc1nc(C)nc2c1nc(-c1ccccc1)n2CCCN(C)C,inactive,–,inactive,inactive,–,–
CCCn1c(-c2ccc(F)cc2)nc2c(NCC3CCN(C)CC3)nc(C)nc21,inactive,–,inactive,inactive,–,–
COCCN(CCOC)c1nc(C)nc2c1nc(-c1ccccc1)n2CCN(C)C,inactive,–,inactive,inactive,–,–
CCN(CC)CCCCn1c(-c2ccccc2)nc2c(NC3CCCCC3)nc(C)nc21,inactive,–,inactive,inactive,–,–
Cc1nc(N2CCOCC2)c2nc(-c3ccccc3)n(C(C)CN(C)C)c2n1 (stereo not given),inactive,–,inactive,inactive,–,–
CCCCNc1nc(C)nc2c1nc(-c1ccccc1)n2CCN1CCCC1,inactive,–,inactive,inactive,–,–
CCN(CC)CCn1c(-c2ccccc2)nc2c(NC3CCCCC3)nc(C)nc21,inactive,–,inactive,inactive,–,–
CCCCNc1nc(C)nc2c1nc(-c1ccccc1)n2CCCN(CC)CC,inactive,–,inactive,inactive,–,–
Cc1nc(NCc2ccccc2)c2nc(-c3ccccc3)n(CCCN3CCOCC3)c2n1,inactive,–,inactive,inactive,–,–
CCCCNc1nc(C)nc2c1nc(C)n2CCC,inactive,–,inactive,inactive,–,–
CCCCNc1nc(C)nc2c1nc(-c1ccccc1)n2CC1CCN(C)CC1,inactive,–,inactive,inactive,–,–
O=C(Nc1ccc([S+](=O)([O-])Nc2nccs2)cc1)c1ccn[nH]1,–,–,–,inactive,inactive,inactive
Cc1ccc(-c2cc(C(=O)Nc3ccccc3)c3ccccc3n2)cc1C,–,–,–,inactive,inactive,–
CCCn1c(-c2ccc(F)cc2)nc2c(NCCCCN(C)C)nc(C)nc21,inactive,–,inactive,inactive,–,–
Cc1ccc(S(=O)(=O)Nc2cnccc2C(=O)Nc2ccc(N3CCOCC3)cc2)cc1,–,–,–,inactive,inactive,inactive
Cc1ccc(S(=O)(=O)Nc2cnccc2C(=O)Nc2nc(-c3ccc(-c4ccccc4)cc3)cs2)cc1,–,–,–,inactive,inactive,20.9 µM (active)
